Measured values published in PubChem BioAssay (NCATS).
Results filed as inconclusive are left out. Values without a mark were called inactive. The list shows a part of the results. A call without a number means that no potency is given here. Active and inactive are the calls of the source. Unless noted, calls follow the shape of the dose curve; as a rule, active = well fitted curve in the direction sought with a large enough effect; inconclusive = small, poorly fitted or top-dose-only effect, or another doubt; inactive = no such curve, though single readings can be large; an effect the other way counts as inactive or inconclusive.

What was measured:
[1] = biological target: Tumor susceptibility gene 101 protein (Homo sapiens) (UniProt Q99816); experiment: qHTS Assay for Iinhibitors of HIV-1 Budding by Blocking the Interaction of PTAP/TSG101: Hit Validation (AID 651600); also: nearly all actives have a fitted effect of over 70% in size; also: potency is read from the fitted curve at half-maximal effect
Outline: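 Fluorescence polarization binding assay: Tsg101 binding domain (10 uM) mixed with compounds and FITC-labeled PTAP peptide (50 nM) in HEPES pH 7.5, 0.15 M NaCl, 0.01% Tween 20, EDTA, TCEP; 20 min at r.t.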

[2] = biological target: Rap guanine nucleotide exchange factor 3 (Homo sapiens) (UniProt O95398); experiment: Confirmatory qHTS for antagonist of cAMP-regulated guanine nucleotide exchange factor 3 (EPAC1) (AID 1645880); conditions: EPAC1 Rap1B-BODIPY-GDP exchange, fluorescence; activity, negative = inhibition: at 115 µM (top of the series); also: nearly all actives have a fitted effect of over 55% in size; also: potency is read from the fitted curve at half-maximal effect
Outline: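 Nucleotide exchange uses 100 nM EPAC1, 250 nM RAP1B-BODIPY-GDP and 50 uM GDP, with compounds in a concentration-titration series. After 5 min at room temperature, fluorescence (480 nm ex/540 nm em) is read every 5 min for 30 min. Data are normalized to control ATA and DMSO.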

[3] = biological target: Rap guanine nucleotide exchange factor 3 (Homo sapiens) (UniProt O95398); experiment: Confirmatory qHTS for agonist of cAMP-regulated guanine nucleotide exchange factor 3 (EPAC1) (AID 1645881); also: nearly all actives have a fitted effect of over 75% in size; also: potency is read from the fitted curve at half-maximal effect;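 as to activation: EPAC1 catalysed release of BODIPY-GDP from Rap1B seen as fluorescence loss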
[4] = biological target: Rap guanine nucleotide exchange factor 4 (Homo sapiens) (UniProt Q8WZA2); experiment: Confirmatory qHTS for agonist of cAMP-regulated guanine nucleotide exchange factor 4 (EPAC2) (AID 1645884);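 also: nucleotide exchange releases bodipy-GDP from Rap1 and this lowers its fluorescence; nearly all actives have a fitted effect of over 65% in size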; also: potency is read from the fitted curve at half-maximal effect
[5] = biological target: Rap guanine nucleotide exchange factor 4 (Homo sapiens) (UniProt Q8WZA2); experiment: Confirmatory qHTS for antagonist of cAMP-regulated guanine nucleotide exchange factor 4 (EPAC2) (AID 1645885); also: nearly all actives have a fitted effect of over 25% in size; also: potency is read from the fitted curve at half-maximal effect
[6] = biological target: Rap guanine nucleotide exchange factor 3 (Homo sapiens) (UniProt O95398); experiment: Counterscreen qHTS for antagonist of cAMP-regulated guanine nucleotide exchange factor 3 (EPAC1) (AID 1645888);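 also: fluorescence loss as bound BODIPY-GDP is released from Rap1B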
Outline: (§1)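 Rap1B–BODIPY-GDP (250 nM) with 50 uM GDP; compounds pin-transferred to 9.74 nM–152 uM final (activator) or from 7.32 nM upwards (inhibitor). Fluorescence Ex/Em 480/540 nm read at 5 and 30 min, then after adding cAMP or buffer, at room temperature.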

[7] = biological target: Rap guanine nucleotide exchange factor 3 (Homo sapiens) (UniProt O95398); experiment: Counterscreen qHTS for agonist of cAMP-regulated guanine nucleotide exchange factor 3 (EPAC1) (AID 1645889); also: nearly all actives have a fitted effect of over 40% in size; also: potency is read from the fitted curve at half-maximal effect
Outline: as §1

[8] = biological target: DNA polymerase iota (Homo sapiens) (UniProt Q9UNA4); experiment: qHTS for Inhibitors of Polymerase Iota: Confirmatory Assay for Cherry-picked Compounds (AID 720496); conditions: Pol iota primer extension, TAMRA/BHQ fluorescence; also: potency is read from the fitted curve at half-maximal effect
Outline: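 Read-out is TAMRA fluorescence (525 nm excitation, 598 nm emission) at 0 and 10 min. It reflects strand displacement from a BHQ-2-quenched template by 10 nM Pol iota, with 50 nM final substrate after 15 min compound preincubation.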

[9] = biological target: DNA polymerase kappa (Homo sapiens) (UniProt Q9UBT6); experiment: qHTS for Inhibitors of Polymerase Kappa: Confirmatory Assay for Cherry-picked Compounds (AID 720501); conditions: purified Pol-kappa, fluorescent strand-displacement substrate; also: potency is read from the fitted curve at half-maximal effect
Outline: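 10 nM human Pol-kappa was preincubated with compound 15 min at room temperature, then 50 nM (final) primer/template substrate with TAMRA-labeled reporter strand and BHQ-2-labeled template added. Fluorescence (Ex 525, Em 598 nm) read at 0 and 10 min.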

[10] = AP1 Signaling Pathway (AID 357; active = well fitted curve in either direction with a large enough effect, not every such curve was filed as active;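 also: ME-180 reporter cells stimulated with EGF at its EC50 level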); conditions: ME-180 (cervical carcinoma) AP-1-bla reporter, EGF-induced, beta-lactamase ratio, 5 h; at 7.69 µM (top of the series) unless noted
Outline: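 First, ME-180 AP-1-bla cells were cultured overnight at 37 °C in low-serum Opti-MEM. Next, titrated compounds with EC50 EGF were incubated 5 hours. Finally, CCF4 was added for 2.5 hours and the 460/530 nm ratio recorded.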

[11] = NFAT Signaling Pathway (AID 444; active = well fitted curve in either direction with a large enough effect, not every such curve was filed as active;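 also: carbachol stimulus at about its EC50 of 1 µM final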); conditions: Jurkat NFAT-bla M1, carbachol, beta-lactamase ratio, 5 h; at 7.69 µM (top of the series) unless noted
Outline: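 Jurkat cells with NFAT-driven β-lactamase reporter and co-expressed M1 receptor, stimulated with carbachol (final 1 uM, ~EC50), compound titration, 5 h at 37 °C. CCF4 loaded 1 h at RT; 460/530 nm ratio gave %activity and AC50.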

[12] = Stat Signaling Pathway (AID 446; active = well fitted curve in either direction with a large enough effect, not every such curve was filed as active;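 also: ME-180 cervical cancer cells given 40 pM IL-6 alongside compound; SIE-controlled beta-lactamase reporter measured as 460/530 nm FRET emission ratio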)
Outline: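 IL-6/STAT signaling read in ME-180 cells via an SIE beta-lactamase reporter. Stimulus was 40 pM IL-6 (its AC50) for 5 hrs, so both activation and inhibition register.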

[13] = biological target: DNA polymerase eta (Homo sapiens) (UniProt Q9Y253); experiment: qHTS for Inhibitors of Polymerase Eta: Confirmatory Assay for Cherry-picked Compounds (AID 720502); conditions: Pol eta primer extension, TAMRA/BHQ fluorescence, 10 min; also: potency is read from the fitted curve at half-maximal effect
Outline: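 Compounds are preincubated 15 min at room temperature with 10 nM human Pol eta, with buffer-only wells serving as negative control. Adding 50 nM final substrate starts the reaction, and TAMRA fluorescence is read over 10 min.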

[14] = biological target: Tyrosyl-DNA phosphodiesterase 1 (Homo sapiens) (UniProt Q9NUW8); experiment: Confirmation Assay for Inhibitors of Tyrosyl-DNA Phosphodiesterase (TDP1) (AID 489007); conditions: recombinant human TDP1 enzymatic activity, dose-response; also: potency is read from the fitted curve at half-maximal effect; nearly all actives have a fitted effect of over 40% in size
Outline: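 Recombinant human Tdp1 (1 nM final), expressed in E. coli, preincubated 15 min with compound. Then 15 nM 5'-biotin/3'-phosphotyrosine-FITC DNA substrate added for 5 min at room temperature. AlphaScreen beads (10 ug/ml) added for 10 min; cleavage gives signal loss.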

[15] = qHTS for Inhibitors of Plasmodium falciparum (DD2) proliferation (AID 504314);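 also: parasite DNA measured by SYBR Green fluorescence after red cell lysis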
Outline: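 Fluorescence read-out (ex 485/em 535 nm) of SYBR Green-stained parasite DNA quantifies intraerythrocytic growth. Cultures at 0.3% parasitemia and 2.5% hematocrit were treated for 72 h; data normalized to DMSO and 0.29 uM artemisinin wells.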

[16] = qHTS for Inhibitors of Plasmodium falciparum (GB4) proliferation (AID 504315); also: nearly all actives have a fitted effect of over 50% in size
Outline: (§2)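 Erythrocytes infected with P. falciparum line (0.3% parasitemia, 2.5% hematocrit final) incubated with compounds 72 h at 37 °C, 5% CO2; SYBR Green lysis buffer added, fluorescence read next day. Normalized to 0.29 uM artemisinin and DMSO.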

[17] = qHTS for Inhibitors of Plasmodium falciparum (7G8) proliferation (AID 504316); also: nearly all actives have a fitted effect of over 65% in size
Outline: as §2

[18] = qHTS for Inhibitors of Plasmodium falciparum (CP250) proliferation (AID 504320)
Outline: as §2

[19] = qHTS for Inhibitors of Plasmodium falciparum (HB3) proliferation (AID 504318); also: nearly all actives have a fitted effect of over 60% in size
Outline: as §2

Chain of Tumor susceptibility gene 101 protein (Homo sapiens) (Q99816 whole entry, looked up, the tested form may be a part): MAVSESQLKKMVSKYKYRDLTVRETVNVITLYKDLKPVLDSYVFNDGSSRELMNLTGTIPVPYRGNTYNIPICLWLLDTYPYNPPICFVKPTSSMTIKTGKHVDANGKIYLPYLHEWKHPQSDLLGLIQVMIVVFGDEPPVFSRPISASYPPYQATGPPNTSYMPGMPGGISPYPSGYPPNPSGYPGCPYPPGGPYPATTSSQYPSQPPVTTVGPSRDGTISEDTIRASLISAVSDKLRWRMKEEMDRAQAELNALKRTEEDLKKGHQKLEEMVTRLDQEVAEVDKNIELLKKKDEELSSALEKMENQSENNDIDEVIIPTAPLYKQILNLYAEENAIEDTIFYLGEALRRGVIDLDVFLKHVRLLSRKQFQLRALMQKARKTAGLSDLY
Chain of Rap guanine nucleotide exchange factor 3 (Homo sapiens) (O95398 whole entry, looked up): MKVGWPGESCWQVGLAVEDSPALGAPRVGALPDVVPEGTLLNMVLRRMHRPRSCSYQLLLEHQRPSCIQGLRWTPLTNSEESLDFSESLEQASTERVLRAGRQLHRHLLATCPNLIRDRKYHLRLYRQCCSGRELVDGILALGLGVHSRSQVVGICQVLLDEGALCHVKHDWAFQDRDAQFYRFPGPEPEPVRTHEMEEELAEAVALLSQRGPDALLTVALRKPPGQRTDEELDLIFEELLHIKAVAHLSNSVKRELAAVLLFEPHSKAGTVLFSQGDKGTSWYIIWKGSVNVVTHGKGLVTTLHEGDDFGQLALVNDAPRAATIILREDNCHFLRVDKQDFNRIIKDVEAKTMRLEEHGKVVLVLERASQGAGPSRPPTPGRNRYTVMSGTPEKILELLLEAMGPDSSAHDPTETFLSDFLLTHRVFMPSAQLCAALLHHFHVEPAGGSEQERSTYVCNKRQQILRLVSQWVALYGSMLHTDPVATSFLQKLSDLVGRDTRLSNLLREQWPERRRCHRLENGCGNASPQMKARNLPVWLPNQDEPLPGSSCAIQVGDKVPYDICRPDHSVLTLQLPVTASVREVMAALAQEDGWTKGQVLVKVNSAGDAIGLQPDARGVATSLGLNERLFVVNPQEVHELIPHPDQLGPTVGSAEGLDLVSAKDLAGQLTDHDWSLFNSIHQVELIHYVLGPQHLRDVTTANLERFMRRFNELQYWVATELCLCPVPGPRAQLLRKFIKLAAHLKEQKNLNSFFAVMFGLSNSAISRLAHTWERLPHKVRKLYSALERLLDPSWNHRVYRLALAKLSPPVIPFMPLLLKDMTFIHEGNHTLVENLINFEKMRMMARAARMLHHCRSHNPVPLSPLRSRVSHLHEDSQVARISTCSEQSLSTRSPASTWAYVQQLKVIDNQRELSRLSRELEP
Chain of Rap guanine nucleotide exchange factor 4 (Homo sapiens) (Q8WZA2 whole entry, looked up): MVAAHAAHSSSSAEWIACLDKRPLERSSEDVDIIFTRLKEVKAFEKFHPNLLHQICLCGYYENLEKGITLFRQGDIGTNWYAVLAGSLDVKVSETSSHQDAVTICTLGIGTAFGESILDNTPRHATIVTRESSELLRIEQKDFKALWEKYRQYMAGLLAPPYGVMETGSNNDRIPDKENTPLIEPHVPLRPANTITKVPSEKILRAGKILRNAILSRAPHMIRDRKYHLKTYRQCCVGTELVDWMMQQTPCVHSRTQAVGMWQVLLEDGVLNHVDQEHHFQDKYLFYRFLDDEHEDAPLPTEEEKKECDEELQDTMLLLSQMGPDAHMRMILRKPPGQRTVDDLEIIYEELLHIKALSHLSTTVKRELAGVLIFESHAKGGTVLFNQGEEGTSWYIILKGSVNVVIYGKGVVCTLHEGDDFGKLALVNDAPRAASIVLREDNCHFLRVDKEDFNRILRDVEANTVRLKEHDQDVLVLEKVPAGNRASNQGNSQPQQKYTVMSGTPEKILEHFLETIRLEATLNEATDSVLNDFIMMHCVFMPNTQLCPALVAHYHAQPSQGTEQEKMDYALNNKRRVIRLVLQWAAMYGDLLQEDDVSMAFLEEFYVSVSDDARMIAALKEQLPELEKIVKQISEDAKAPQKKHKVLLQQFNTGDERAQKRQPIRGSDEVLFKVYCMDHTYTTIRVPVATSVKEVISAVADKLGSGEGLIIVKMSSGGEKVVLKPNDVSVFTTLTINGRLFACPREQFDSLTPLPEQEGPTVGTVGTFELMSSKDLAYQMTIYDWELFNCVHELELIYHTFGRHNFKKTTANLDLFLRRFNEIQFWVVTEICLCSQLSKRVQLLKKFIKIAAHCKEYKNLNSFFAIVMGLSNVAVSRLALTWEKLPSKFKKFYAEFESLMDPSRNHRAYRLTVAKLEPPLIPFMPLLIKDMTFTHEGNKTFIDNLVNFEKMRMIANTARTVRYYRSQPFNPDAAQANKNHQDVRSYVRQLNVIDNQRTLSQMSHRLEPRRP
Chain of DNA polymerase iota (Homo sapiens) (Q9UNA4 whole entry, looked up): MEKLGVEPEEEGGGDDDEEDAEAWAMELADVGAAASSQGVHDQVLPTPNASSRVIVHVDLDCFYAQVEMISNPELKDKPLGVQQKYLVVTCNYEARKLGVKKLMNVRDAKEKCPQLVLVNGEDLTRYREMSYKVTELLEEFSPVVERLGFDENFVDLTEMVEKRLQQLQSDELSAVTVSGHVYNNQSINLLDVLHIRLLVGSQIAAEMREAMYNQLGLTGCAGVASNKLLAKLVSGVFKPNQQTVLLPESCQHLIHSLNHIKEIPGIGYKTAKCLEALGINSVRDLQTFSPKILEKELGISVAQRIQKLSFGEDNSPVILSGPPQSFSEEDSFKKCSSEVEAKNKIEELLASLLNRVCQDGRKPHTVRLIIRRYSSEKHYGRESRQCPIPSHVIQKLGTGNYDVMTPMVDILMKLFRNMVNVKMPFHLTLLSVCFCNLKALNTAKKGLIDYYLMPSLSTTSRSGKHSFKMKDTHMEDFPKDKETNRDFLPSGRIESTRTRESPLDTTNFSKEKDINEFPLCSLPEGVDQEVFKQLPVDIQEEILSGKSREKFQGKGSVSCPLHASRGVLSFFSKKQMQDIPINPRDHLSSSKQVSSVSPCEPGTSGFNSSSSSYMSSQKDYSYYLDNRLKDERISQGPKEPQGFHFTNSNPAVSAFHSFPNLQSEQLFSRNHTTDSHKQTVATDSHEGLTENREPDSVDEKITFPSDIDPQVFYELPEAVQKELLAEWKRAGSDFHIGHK
Chain of DNA polymerase kappa (Homo sapiens) (Q9UBT6 whole entry, looked up): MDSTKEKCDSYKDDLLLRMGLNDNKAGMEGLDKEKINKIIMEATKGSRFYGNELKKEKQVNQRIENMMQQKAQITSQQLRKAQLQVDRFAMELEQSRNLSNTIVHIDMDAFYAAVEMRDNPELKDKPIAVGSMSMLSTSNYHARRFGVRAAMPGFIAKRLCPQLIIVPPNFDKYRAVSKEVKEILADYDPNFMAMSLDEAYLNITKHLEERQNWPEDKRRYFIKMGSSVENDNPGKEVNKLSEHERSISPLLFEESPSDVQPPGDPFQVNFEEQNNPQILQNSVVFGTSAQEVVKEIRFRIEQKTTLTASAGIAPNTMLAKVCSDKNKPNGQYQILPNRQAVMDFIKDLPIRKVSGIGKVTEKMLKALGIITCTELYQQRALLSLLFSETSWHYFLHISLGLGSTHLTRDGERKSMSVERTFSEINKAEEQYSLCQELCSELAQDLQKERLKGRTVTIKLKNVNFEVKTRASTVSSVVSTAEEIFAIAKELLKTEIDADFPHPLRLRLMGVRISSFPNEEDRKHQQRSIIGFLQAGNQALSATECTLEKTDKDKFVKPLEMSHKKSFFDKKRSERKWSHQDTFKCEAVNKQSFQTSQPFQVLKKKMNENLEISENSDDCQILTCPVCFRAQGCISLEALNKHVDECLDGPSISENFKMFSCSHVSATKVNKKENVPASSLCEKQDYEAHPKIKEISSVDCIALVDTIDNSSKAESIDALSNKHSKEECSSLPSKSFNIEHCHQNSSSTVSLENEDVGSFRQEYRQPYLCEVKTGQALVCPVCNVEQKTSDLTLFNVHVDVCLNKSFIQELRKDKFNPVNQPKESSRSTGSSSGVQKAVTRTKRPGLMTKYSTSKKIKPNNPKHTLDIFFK
Chain of DNA polymerase eta (Homo sapiens) (Q9Y253 whole entry, looked up): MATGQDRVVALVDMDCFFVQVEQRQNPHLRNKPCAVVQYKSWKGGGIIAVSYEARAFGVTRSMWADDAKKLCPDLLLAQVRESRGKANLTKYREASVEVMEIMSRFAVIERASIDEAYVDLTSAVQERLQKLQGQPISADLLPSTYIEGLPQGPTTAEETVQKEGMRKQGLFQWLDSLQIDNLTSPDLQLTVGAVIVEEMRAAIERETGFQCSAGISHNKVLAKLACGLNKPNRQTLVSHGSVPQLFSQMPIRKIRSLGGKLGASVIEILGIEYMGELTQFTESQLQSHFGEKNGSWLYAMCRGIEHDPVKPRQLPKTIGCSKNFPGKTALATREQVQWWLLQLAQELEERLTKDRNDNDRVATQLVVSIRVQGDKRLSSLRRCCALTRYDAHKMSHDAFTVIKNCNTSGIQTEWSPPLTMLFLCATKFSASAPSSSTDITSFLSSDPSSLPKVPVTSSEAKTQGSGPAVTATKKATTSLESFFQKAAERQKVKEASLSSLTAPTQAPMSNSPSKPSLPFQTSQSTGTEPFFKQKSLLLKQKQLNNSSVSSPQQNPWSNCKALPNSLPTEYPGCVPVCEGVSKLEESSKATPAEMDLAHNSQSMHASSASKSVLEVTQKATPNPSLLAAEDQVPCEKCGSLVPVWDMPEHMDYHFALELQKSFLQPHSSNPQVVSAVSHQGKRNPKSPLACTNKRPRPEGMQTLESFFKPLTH

N#CC(C(=O)OC1CCCCC1)c1nc2ccccc2nc1N1CCOCC1 (stereo not drawn)
Potency [1]: 10.3 µM (active) | Potency [2]: inactive | Potency [3]: inactive | activation [4]: -10.2% [at 17.1 µM, percent relative to cAMP agonist control] | Potency [5]: inactive | activity change, negative = inhibition [6]: -21.8% [at 30.8 µM] | activation [7]: -0.592% [at 30.8 µM]

COc1ccc(Br)cc1/C=N/Nc1ccc(S(=O)(=O)Nc2ccccc2C(=O)O)cc1[N+](=O)[O-]
Potency [8]: 37.7 µM (active) | Potency [9]: 42.3 µM (active) | Potency [2]: 25.1 µM (active) | Potency [3]: inactive | activation [4]: 0.546% [at 17.1 µM, percent relative to cAMP agonist control] | Potency [5]: inactive | activity change, negative = inhibition [6]: -3.11% [at 30.8 µM] | activation [7]: 19% [at 30.8 µM]

Cc1cc(=O)oc2ccc(OC(=O)CN3C(=O)c4cccc([N+](=O)[O-])c4C3=O)cc12
Potency [1]: inactive | Potency [2]: inactive | Potency [3]: inactive | Potency [4]: inactive | Potency [5]: inactive | Potency [6]: inactive | Potency [7]: inactive

COc1cccc(NC(=O)/C(C#N)=C/c2ccc(-c3ccc(C)cc3)o2)c1
Potency [1]: inactive | Potency [2]: inactive | Potency [3]: inactive | Potency [4]: inactive | Potency [5]: inactive | Potency [6]: inactive

CC1=C(C#N)C(=O)OC(C)(C)C1
activity change, negative = inhibition [10]: 8.14% [at 17.2 µM] | activity change, negative = inhibition [11]: -4.86% [at 17.2 µM] | outcome [12]: inactive | Potency [2]: inactive | Potency [3]: inactive | Potency [4]: inactive | Potency [5]: 0.601 µM (active) | Potency [6]: inactive

N=c1c(S(=O)(=O)c2ccc(Br)cc2)cc2c(=O)n3ccccc3nc2n1Cc1ccccc1
Potency [1]: inactive | Potency [2]: 50.1 µM (active) | Potency [3]: inactive | activation [4]: -5.31% [at 17.1 µM, percent relative to cAMP agonist control] | Potency [5]: inactive | activity change, negative = inhibition [6]: -6.58% [at 30.8 µM] | activation [7]: 9.82% [at 30.8 µM]

NC1=CC(=O)C(=O)c2cccnc21
Potency [8]: 42.3 µM (active) | Potency [13]: 26.9 µM (active) | Potency [2]: 10 µM (active) | Potency [3]: inactive | activation [4]: 3.71% [at 17.1 µM, percent relative to cAMP agonist control] | Potency [5]: inactive | activity change, negative = inhibition [6]: -7.69% [at 30.8 µM] | activation [7]: 11.2% [at 30.8 µM]

CSC1=NSC2=NC(=O)/C(=C/c3coc4ccccc4c3=O)C(=N)N12
Potency [1]: 18.3 µM (active) | Potency [2]: inactive | Potency [3]: 89.1 µM (active) | Potency [4]: 100 µM (active) | Potency [5]: inactive | Potency [6]: inactive | Potency [7]: 39.8 µM (active)

Cn1c(/C(C#N)=C/c2ccc(-c3ccc(S(N)(=O)=O)cc3)o2)nc2ccccc21
Potency [1]: inactive | Potency [2]: inactive | Potency [3]: inactive | Potency [4]: inactive | Potency [5]: 95.3 µM (active) | Potency [6]: inactive

O=[N+]([O-])c1ccc(Sc2cccc[n+]2[O-])c2nonc12
Potency [1]: 18.3 µM (active) | Potency [2]: 31.6 µM (active) | Potency [3]: inactive | activation [4]: 3.05% [at 17.1 µM, percent relative to cAMP agonist control] | Potency [5]: inactive | activity change, negative = inhibition [6]: -8.92% [at 30.8 µM] | activation [7]: 9.42% [at 30.8 µM]

N#CC(C(=O)NCc1ccccc1)c1nc2ccccc2nc1N1CCCC1 (stereo not drawn)
Potency [1]: inactive | Potency [2]: inactive | Potency [3]: 100 µM (active) | Potency [4]: 89.1 µM (active) | Potency [5]: 75.7 µM (active) | Potency [6]: inactive | Potency [7]: inactive

CC(=O)Nc1ccc(N=Cc2c(O)c(C(=O)Nc3ccccc3)cc3ccccc23)cc1
Potency [1]: 16.3 µM (active) | Potency [2]: inactive | Potency [3]: inactive | activation [4]: -21% [at 17.1 µM, percent relative to cAMP agonist control] | Potency [5]: inactive | activity change, negative = inhibition [6]: -16.4% [at 30.8 µM]

O=C(N/N=C/c1ccccc1Cl)c1[nH]c2ccc(Br)cc2c1-c1ccccc1
Potency [1]: inactive | Potency [2]: inactive | Potency [3]: inactive | Potency [4]: 126 µM (active) | Potency [5]: inactive | Potency [6]: inactive

COc1ccc(N=Nc2nc3cc(Br)c(Br)cc3n2C)c(OC)c1
Potency [1]: inactive | Potency [2]: inactive | Potency [3]: inactive | activation [4]: 3.19% [at 17.1 µM, percent relative to cAMP agonist control] | Potency [5]: inactive | activity change, negative = inhibition [6]: 88.5% [at 30.8 µM] | Potency [7]: 12.6 µM (active)

Fc1ccc(N2N=C(c3cccs3)CC2c2ccccc2)cc1 (stereo not drawn)
Potency [14]: 28.2 µM (active) | Potency [2]: inactive | Potency [3]: inactive | Potency [4]: inactive | Potency [5]: inactive | Potency [6]: inactive

COc1ccc2c(c1)O[C@H](c1ccc3c(c1)OCO3)[C@@H](O)C2=O
outcome [15]: inactive | outcome [16]: inactive | outcome [17]: inactive | outcome [18]: inactive | Potency [2]: inactive | Potency [3]: inactive | activation [4]: 6.45% [at 17.1 µM, percent relative to cAMP agonist control] | Potency [5]: inactive | activity change, negative = inhibition [6]: -0.524% [at 30.8 µM] | activation [7]: 17% [at 30.8 µM]

COC(=O)C1=C(C(=O)OC)[C@@H]2N(Cc3ccccc3)c3ccccc3[C@@]23C[C@@H](C(=O)OC)N=C3N1
outcome [15]: inactive | outcome [16]: inactive | outcome [17]: inactive | outcome [19]: inactive | outcome [18]: inactive | Potency [2]: inactive | Potency [3]: inactive | activation [4]: 0% [at 17.1 µM, percent relative to cAMP agonist control] | Potency [5]: inactive | activity change, negative = inhibition [6]: 17% [at 30.8 µM]
